This passage reports Potency results from PubChem BioAssay (NCATS).

Inconclusive results are not listed. Calls of active or inactive are those of the source. The call rests on the fitted dose curve; in most records, active means well fitted cell-killing curve with a large enough effect; inconclusive means small, poorly fitted or top-dose-only effect, or effect the other way; inactive means no such curve, though single readings can be large or run the other way.
Potency means the concentration at half of the fitted maximal effect.

This test in a line: Quantitative High-Throughput drug screen in 47 multiple myeloma cell lines against the NCATS MIPE library collection: KMS11_JCRBsus cell viability assay (AID 1919873). Further: nearly all actives have a fitted effect of over 50% in size. The following applies: KMS11 myeloma viability, CellTiter-Glo ATP luminescence, 48 h; series mostly up to 45.8 µM. The source says:
PI: Beverly A. Mock Ph.D.
Laboratory of Cancer Biology and Genetics,
Center for Cancer Research, National Cancer Institute,
National Institute of Health, Bethesda, Maryland
Drug resistance and disease progression are common in multiple myeloma (MM) patients, underscoring the need for new therapeutic combinations. […] We hypothesized that effective combinations would reduce MYC expression and enhance p16 activity. […] These preclinical data identify potentially useful drug combinations for evaluation in drug-resistant MM and reveal potential mechanisms of combined drug sensitivity.
Described herein is the primary MIPE qHTS used to cherrypick compounds. Validated compounds were then further tested for potential synergistic activiy.
[1] Peat TJ, Gaikwad SM, Dubois W, Gyabaah-Kessie N, Zhang S, Gorjifard S, Phyo Z, Andres M, Hughitt VK, Simpson RM, Miller MA, Girvin AT, Taylor A, Williams D, D'Antonio N, Zhang Y, Rajagopalan A, Flietner E, Wilson K, Zhang X, Shinn P, Klumpp-Thomas C, McKnight C, Itkin Z, Chen L, Kazandijian D, Zhang J, Michalowski AM, Simmons JK, Keats J, Thomas CJ, Mock BA. Drug combinations identified by high-throughput screening promote cell cycle transition and upregulate Smad pathways in myeloma. Cancer Lett. 2023 Aug 1;568:216284. doi: 10.1016/j.canlet.2023.216284. Epub 2023 Jun 24. PMID: 37356470; PMCID: PMC10408729.
SEQUENCE No. (e.g., 1, 2, 3, etc.); […] (e.g., Cells, Incubation, Reagent, etc.); VALUE and DESCRIPTION.
1; Cells; 5 uL; white, solid bottom 1536-well Greiner assay plate.
2; Compounds; 23 nL; Kalypsis pin tool (Wako USA) equipped with a 1536-well pin head to transfer to the assay plates.
3; Incubation; 48 hours; 37C incubation.
4; Reagent;5uL; CellTiter Glo (Promega).
5; Detector; 425V; Luminescence; Viewlux PerkinElmer.
NOTES (numbers refer to Sequence numbers above)
1. The cell-based screening methods employed in this study were like those previously published. Briefly, the corresponding myeloma cell lines were screened in 1,536-well plates with 500 cells, 5-uL per well for inhibition of cell viability (assessed by measuring ATP levels with CellTiterGlo).
2. NCATS MIPE 4.0 library of approved and investigational drugs were added using the Kalypsis pin tool. Wells treated with DMSO only for 100% viability and media only for 0% viability were used as controls.
3. The assay plates were covered and incubated for 48 hours in a 37C, 5% CO2 incubator with controlled humidity.
4. After 48 hours, CellTilter-GloTM luminescent substrate mix (Promega) reagent was added to the assay plate and plates we incubated for 5 min at room temperature.
5. Signal was measured as median relative luminescence units on a ViewLux (PerkinElmer) multiplate reader.
[1] Heske CM, Davis MI, Baumgart JT, Wilson K, Gormally MV, Chen L, Zhang X, Ceribelli M, Duveau DY, Guha R, Ferrer M, Arnaldez FI, Ji J, Tran HL, Zhang Y, Mendoza A, Helman LJ, Thomas CJ. Matrix Screen Identifies Synergistic Combination of PARP Inhibitors and Nicotinamide Phosphoribosyltransferase (NAMPT) Inhibitors in Ewing Sarcoma. Clin Cancer Res. 2017 Dec 1;23(23):7301-7311. doi: 10.1158/1078-0432.CCR-17-1121. Epub 2017 Sep 12. PMID: 28899971; PMCID: PMC6636827.
For orientation: Cellular ATP, detected with luciferase, serves as a proxy for viable cell number.
Regarding `CC[C@H]1OC(=O)[C@H](C)[C@@H](O[C@H]2C[C@@](C)(OC)[C@@H](O)[C@H](C)O2)[C@H](C)[C@@H](O[C@@H]2O[C@H](C)C[C@H](N(C)C)[C@@H]2O)[C@](C)(O)C[C@@H](C)CN(C)[C@H](C)[C@@H](O)[C@]1(C)O`, the Potency entry was “inactive”.
Turning to `NC(CO)(CO)CCc1ccc(Sc2cccc(OCc3ccccc3)c2)cc1Cl`, the Potency was 7.43 µM (active).
For `COc1ccc(-c2coc3cc(O)cc(O)c3c2=O)cc1` the value was “inactive”; for `CC(=NNC(=S)N1CCC1)c1ccccn1`, 0.0033 µM (active).
For `Nc1nc(F)nc2c1ncn2[C@@H]1O[C@H](COP(=O)(O)O)[C@@H](O)[C@H]1O`, the Potency result is “inactive”.
For `O=C(O)c1ccc(-c2c[nH]c3ncc(-c4ccccc4)cc23)cc1C1CCCC1` the value was “inactive”.
For `CCOC1OC(=O)C[C@H]1NC(=O)[C@@H]1CCCN1C(=O)[C@@H](NC(=O)c1ccc(N)c(Cl)c1)C(C)(C)C` (stereo not given in full) the value was “inactive”.
With `CC=CCC=CCCC(=O)[C@H]1O[C@@H]1C(N)=O` the figure was 20.9 µM (active); with `O=C(NCc1ccncc1)C12C[C@H]3C[C@@H](C1)CC(c1ccc(Cl)cc1)(C3)C2`, 14.8 µM (active).
Turning to `O=c1c(-c2ccc(O)cc2)coc2cc(O[C@@H]3O[C@H](CO)[C@H](O)[C@H](O)[C@H]3O)ccc12`, the Potency result was “inactive”.
For `Oc1ccc(C2CCN(c3ccnc4ccccc34)CC2)cc1O` the value was 18.7 µM (active); for `COc1ccc(C2Sc3ccccc3N(CCN(C)C)C(=O)C2OC(C)=O)cc1` (stereo not given), “inactive”.
For the molecule `COc1cccc2c1CCCC2CCCN1CCN(C2CCCCC2)CC1` (stereo not given), the Potency is 18.7 µM (active).
As to `CC=CCC(C)C(O)C1C(=O)NC(CC)C(=O)N(C)CC(=O)N(C)C(CC(C)C)C(=O)NC(C(C)C)C(=O)N(C)C(CC(C)C)C(=O)NC(C)C(=O)NC(C)C(=O)N(C)C(CC(C)C)C(=O)N(C)C(CC(C)C)C(=O)N(C)C(C(C)C)C(=O)N1C` (stereo not given), the Potency result was “inactive”.
With `Cc1ccc(F)c(NC(=O)Nc2ccc(-c3cccc4[nH]nc(N)c34)cc2)c1` the figure was 5.26 µM (active); with `CCOc1ccc(Nc2nc(-c3c(C)nc4ccccn34)cs2)cc1`, “inactive”; with `CNC1CCC(N(Cc2cccc(-c3ccncc3)c2)C(=O)c2sc3c(F)ccc(F)c3c2Cl)CC1` (stereo not given), 9.35 µM (active).
As to `COC(=O)N[C@H](C(=O)N1CCC[C@@H]1c1ncc(-c2ccc(-c3ccc(-c4cnc([C@@H]5CCCN5C(=O)[C@@H](NC(=O)OC)C(C)C)[nH]4)cc3)cc2)[nH]1)C(C)C`, the Potency was 26.4 µM (active).
With `O=C1c2ccccc2-[n+]2ccc3c([nH]c4ccccc43)c21` the figure was 1.05 µM (active); with `CC1(C)O[C@H]2C[C@@H]3[C@H]4CCC5=CC(=O)C=C[C@]5(C)[C@@]4(F)[C@@H](O)C[C@]3(C)[C@]2(C(=O)CO)O1`, 0.0083 µM (active).
`O=C1NC(=O)C(=Cc2ccc3c(c2)OC(F)(F)O3)S1`: the Potency result was “inactive”.
With `Cc1ccc(C(C)(O)c2nc3ccccc3s2)c(C)c1` (stereo not given) the entry was “inactive”; with `CO[C@H]1C=CO[C@@]2(C)Oc3c(C)c(O)c4c(O)c(c5c(c4c3C2=O)NC2(CCN(CC(C)C)CC2)N=5)=NC(=O)C(C)=CC=C[C@H](C)[C@H](O)[C@@H](C)[C@@H](O)[C@@H](C)[C@H](OC(C)=O)[C@H]1C`, “inactive”; with `C=C1C(=O)[C@@]23C(CC[C@@H]1[C@H]2O)[C@@]12CO[C@]3(O)[C@@H](O)[C@@H]1C(C)(C)CC[C@@H]2O` (stereo not given in full), 2.96 µM (active).
As for `COc1ccc(-c2nc(N3CCOCC3)c3sc(CN(C)c4ncc(C(=O)NO)cn4)cc3n2)cn1`, the Potency result was “inactive”.
`CCC(CC)[C@H](NC(C)=O)[C@@H]1[C@H](O)[C@@H](C(=O)O)C[C@@H]1N=C(N)N`: the Potency result was “inactive”.
In the case of `Cc1c(O)cccc1C(=O)N[C@@H](CSc1ccccc1)[C@H](O)CN1C[C@H]2CCCC[C@@H]2C[C@@H]1C(=O)NC(C)(C)C`, the Potency is 18.7 µM (active).
For `CCc1ccc(OCc2ccccc2C(=O)Nc2ccc3nc(C)cc(N)c3c2)cc1` the value was 1.48 µM (active); for `CC(C)(C)OC(=O)N[C@H]1CCCCCC=C[C@@H]2C[C@@]2(C(=O)NS(=O)(=O)C2CC2)NC(=O)[C@@H]2C[C@@H](OC(=O)N3Cc4cccc(F)c4C3)CN2C1=O`, “inactive”.
With `Cc1ccc([C@@H]2O[C@H](CO)[C@@H](O)[C@H](O)[C@@H]2O)cc1Cc1ccc(-c2ccc(F)cc2)s1` the figure was 23.5 µM (active); with `COc1cc2ncnc(Nc3ccc(F)c(Cl)c3)c2cc1OCCCN1CCOCC1`, 21.5 µM (active); with `C[N+](C)(C)CC(=O)O`, “inactive”.
Take `Nc1ncnc2c1nc(Cl)n2[C@@H]1O[C@H](CO)[C@@H](O)[C@@H]1O`: the Potency is 20.9 µM (active).
With `CC[C@@]1(O)C[C@H](O[C@H]2C[C@H](N(C)C)[C@H](O[C@H]3C[C@H](O)[C@H](O[C@H]4CCC(=O)[C@H](C)O4)[C@H](C)O3)[C@H](C)O2)c2c(cc3c(c2O)C(=O)c2c(O)cccc2C3=O)[C@@H]1C(=O)OC` the figure was 0.166 µM (active).
For `Nc1ncnc2c1ncn2[C@@H]1O[C@H](CO)C[C@@H]1O`, the Potency was 37.2 µM (active).
With `O=C1NC(=O)C(=Cc2ccc(-c3ccc(F)cc3)o2)S1` the entry was “inactive”; with `O=c1[nH]cnc2c1ncn2[C@H]1CC[C@@H](CO)O1`, “inactive”; with `O=C1C[C@@H](c2ccc(O)cc2)Oc2cc(O)cc(O)c21`, “inactive”.
For `Cc1ccc(Nc2cc(-c3cccc(N4C(=O)c5ccccc5C4=O)c3)ncn2)cc1NS(C)(=O)=O`, the Potency is 20.9 µM (active).
For `C[C@]12CCC3c4ccc(O)cc4CCC3C1CCC2=O` (stereo not given in full), the Potency is 26.4 µM (active).
